# Screening results: PubChem, several laboratories
# TIM10 inh: growth inhibitors of TIM10 yeast strain. 1.4% of 330,000 active. S. cerevisiae TIM10 strain growth, BacTiter-Glo luminescence, 24 h. inhibition, % at 10 µM;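 active = inhibition of 40% or more at the single tested concentration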;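 note: wild-type TIM10 isogenic control strain grown at permissive 25 °C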
# B2AR ag: human beta-2 adrenergic receptor agonism by FAP; response, % (no concentration beside the values); Am2.2-beta2AR cells, FAP receptor internalization, flow cytometry; P07550; 0.43% of 340,000 active;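 active = response above a set limit, near 3 SD of response in nonfluorescent compounds, cut at about 42% in these data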
# Target sequence (P07550 whole entry, looked up): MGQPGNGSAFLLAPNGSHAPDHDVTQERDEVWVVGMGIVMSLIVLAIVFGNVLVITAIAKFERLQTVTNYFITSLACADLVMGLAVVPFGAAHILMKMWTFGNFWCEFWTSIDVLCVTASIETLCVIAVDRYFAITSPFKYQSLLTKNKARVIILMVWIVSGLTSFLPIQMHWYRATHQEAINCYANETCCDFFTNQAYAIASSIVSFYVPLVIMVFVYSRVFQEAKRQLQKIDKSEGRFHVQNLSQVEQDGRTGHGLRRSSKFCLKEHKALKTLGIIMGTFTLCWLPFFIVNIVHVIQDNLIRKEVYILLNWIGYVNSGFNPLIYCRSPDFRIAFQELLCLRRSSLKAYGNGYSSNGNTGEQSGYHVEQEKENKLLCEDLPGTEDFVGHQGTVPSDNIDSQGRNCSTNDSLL
# tim23-1 inh: inhibits growth of tim23-1 mutant yeast. S. cerevisiae tim23-1 growth, BacTiter-Glo luminescence, 24 h. AID 463212. inhibition, % at 20 µM. 1.3% of 330,000 active;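 active = growth inhibition of the mutant yeast at or above 50%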;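 note: temperature-sensitive mutant grown at 25 °C; plate controls were DMSO-treated mutant yeast for no effect and medium wells lacking yeast for full effect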
# tim10-1 inh: growth inhibitors of tim10-1 mutant yeast | inhibition, % at 20 µM | 2.2% of 330,000 active | S. cerevisiae tim10-1 ts strain growth, BacTiter-Glo, 24 h | AID 463190;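 active = inhibition of at least 40%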;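 note: mutant grown at 25 °C; 0% = DMSO wells with yeast and 100% = wells holding no yeast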
# PfHsp90 yeast 2: growth inhibition of yeast expressing Plasmodium Hsp90; S. cerevisiae expressing PfHsp90, BacTiter-Glo ATP, 48 h; yeast lacking PDR1 and PDR3 efflux regulators; inhibition, % at 9.4 µM; 0.32% of 310,000 active; AID 504621;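 active = every replicate shows inhibition above about 80%, whatever the replicate mean, limit read from the data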;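 note: 0% = DMSO neutral controls and 100% = 20 µM radicicol positive controls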
# tim10 confirm: confirmation of TIM10 yeast growth inhibitors | shares compounds with TIM10 inh | S. cerevisiae tim10 strain growth, BacTiter-Glo luminescence, 24 h | inhibition, % at 10 µM | 63% of 4,600 active | AID 463215;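 active = inhibition of yeast growth at or above a set limit in either of two replicates at 10 µM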;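 note: this counterscreen used the strain with wild-type TIM10; 0% = yeast with DMSO and 100% = medium wells lacking yeast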
# * = called active by the depositor; · = no result shown. Compounds with a hit are over-represented: about 3.8% of the library has one in this group of screens.
SMILES,TIM10 inh,B2AR ag,tim23-1 inh,tim10-1 inh,PfHsp90 yeast 2,tim10 confirm
O=C(Nc1ccc(Cl)cc1)N1CCC(c2nc(-c3ccccc3Cl)no2)CC1,48*,-2,-6,30,-12,19
CC(C)(C)OC(=O)N1CCCC(C(=O)Nc2ccc(C(=O)NCCc3ccccc3)cc2)C1 (stereo unspecified),·,8,·,·,-24,·
CCOc1ccc(C(C(=O)NC(C)(C)C)N(CCOC)C(=O)CCC(=O)Nc2ccccn2)cc1 (stereo unspecified),5,-7,9,-4,6,·
CCNC(=S)N/N=C/c1cccc(/C=N/NC(=S)NCC)c1,-2,-1,-8,-18,-17,·
COCCNC(=O)c1oc2ccc3c(c2c1C)C(O)CC(C)(C)O3 (stereo unspecified),9,5,-1,6,23,·
CCCn1c(O)c(/C=C2\C=NN=C2c2ccccc2)sc1=S,42*,-10,8,39,·,24
Cc1nn(Cc2ccc(Cl)cc2)c(=O)n1N(C)c1ncc(C(F)(F)F)cc1Cl,55*,1,5,40,-3,-1
CN(C(=O)c1cccc(NC(=O)Cc2cccc(NC(=O)C3CCN(C(=O)C4CCCC4)CC3)c2)c1)C1CCC1,·,-15,·,·,3,·
CC(C)(C)c1nc(NC(=O)Nc2ccccc2)sc1Br,49*,-1,2,35,0,49*
O=C(CC12CC3CC(CC(C3)C1)C2)N/N=C\c1ccc[nH]1,46*,-21,36,32,6,34*
O=C(COc1cccc(C(F)(F)F)c1)Nc1cccc(S(=O)(=O)NC2=NCCCCC2)c1,·,7,·,·,1,·
Cc1ccccc1NC(=S)N/N=C/C(C)c1ccccc1 (stereo unspecified),41*,-1,25,23,-17,27
CC1=CC(C)(C)N(C(=O)c2ccccc2)c2ccc(C)cc21,46*,-2,-6,26,-1,-9
Cc1ccc(-c2cc3cccc[n+]3cc2-c2ccc(C)cc2)cc1,51*,-11,38,39,1,53*
COc1ccc(C(=O)CSc2nc(-c3ccccn3)nc(C)c2Cl)cc1,37,-3,47,31,0,·
CCOC(=O)C1=C(N)Oc2ccc3ccccc3c2C1c1cccnc1 (stereo unspecified),46*,9,11,27,-4,-6
COc1ccc(N2CCC(CNC(=S)Nc3c(C)cc(C)cc3C)C2)cc1 (stereo unspecified),40*,13,49,0,-26,56*
COc1ccc(-c2csc3ncnc(N4CCN(C(=O)c5ccco5)CC4)c23)cc1,25,-4,32,35,-12,·
Cc1c(Cc2ccccc2)sc(NC(=O)c2ccco2)c1C(N)=O,51*,-7,49,14,-49,51*
C=C(C1=CCN(S(=O)C(C)(C)C)[C@@H]1CCO)c1ccccc1 (stereo partly specified),·,-4,·,·,10,·
O=C(Nc1ccc2nc(-c3ccco3)[nH]c2c1)c1ccco1,54*,-5,41,17,·,37*
COC(=O)CC(N)c1ccc(Br)cc1 (stereo unspecified),-7,10,12,7,-3,·
C[C@@H]1CN([C@@H](C)CO)C(=O)c2cc(NS(C)(=O)=O)ccc2O[C@@H]1CN(C)Cc1ccc(C(F)(F)F)cc1,·,-16,·,·,-8,·
CN1c2ccccc2Oc2nnc(Cl)cc21,48*,-4,43,30,7,50*
COc1cccc(C2=NCCc3cc4c(cc32)OCO4)c1OC,9,6,10,19,-2,·
SMILES,TIM10 inh,B2AR ag,tim23-1 inh,tim10-1 inh,PfHsp90 yeast 2,tim10 confirm
COc1cc(/C=C(\C#N)C(=O)Nc2cccc3ncccc23)cc(OC)c1OC,42*,4,47,39,-9,-19
CC(C)CC(=O)NC(=S)Nc1cccc(NC(=O)c2ccccc2Cl)c1,45*,1,34,22,12,34*
Cc1nc2c(c(=O)n1CCC1=CCCCC1)c1nc3ccccc3nc1n2/N=C/c1ccco1,10,11,4,-6,-4,·
CCOCc1nnc(NC(=O)C2CC(=O)N(CCc3ccc(F)cc3)C2)s1 (stereo unspecified),-3,0,5,2,-12,·
Cc1occc(=O)c1OCc1ccccc1,94*,3,-6,-11,4,0
N#C/C(=C\c1cccnc1)c1nc2ccccc2[nH]1,75*,-3,13,19,·,-2
Cc1cc(Br)ccc1NC(=O)CN(C)C(=O)c1cccc(S(=O)(=O)N2CCN(C)CC2)c1,·,1,·,·,·,·
O=C(Nc1ccc(Cl)c(Cl)c1)c1ccc(Cl)c(Cl)c1,15,-6,7,-29,8,·
O=[N+]([O-])c1ccc(/C=N/Nc2ccnc3cc(Cl)ccc23)o1,64*,-20,-2,24,-16,71*
Cc1cc(C)c2c(CN3CCCCC3)cc(=O)oc2c1,4,3,6,11,-25,·
CS(=O)(=O)N1CCN(c2ccc(NC(=O)C(c3ccccc3)c3ccccc3)cc2)CC1,5,9,7,6,7,·
CCOc1c(C)cnc2c1c(=O)n(Cc1ccc(Cl)cc1)c(=O)n2C,1,-5,-4,5,4,·
Cc1ccccc1Nc1nc(Nc2ccccc2C)nc(SC2=NCCS2)n1,42*,2,33,31,-20,45*
CCOc1ccc(NC(=O)CN(C)C(=O)c2cccc(S(=O)(=O)N3CCN(C)CC3)c2)cc1OCC,·,-3,·,·,·,·
CN1CCN(c2nc(-c3ccc(Cl)cc3)nc3ccccc23)CC1,41*,5,46,17,-12,22
NC(=S)N/N=C/c1ccc(-c2cc(Cl)cc(Cl)c2)o1,8,5,-5,29,-34,·
CC(=O)OC(C)[C@H]1CC[C@H]2[C@@H]3CC[C@H]4C[C@@H](OC(C)=O)CC[C@]4(C)C3=CC[C@]12C (stereo partly specified),11,2,-7,-7,-2,·
N#CCCN(C(=S)NC(=O)c1cccs1)c1ccccc1F,9,1,15,19,5,·
Cc1ccc2[nH]cc(CCNC(=O)C3CCCO3)c2c1 (stereo unspecified),7,-4,7,-15,4,·
CC1CCc2c(C(=O)Nc3nccs3)csc2C1 (stereo unspecified),43*,-19,43,34,-36,43*
COc1ccccc1C(=O)NCCC(=O)NNC(=O)c1ccccc1O,96*,-3,8,-3,1,-8
O=C1COc2ccc(-c3csc(=Nc4ccc(OC(F)F)cc4)n3CC3CCCO3)cc2N1 (stereo unspecified),40*,5,5,29,·,38*
COC(=O)C1=C(C)N(c2ccc(C)c(C)c2)/C(=C/c2ccco2)C1=O,48*,-2,38,37,10,47*
